# Shown are actives, neighbours in structure and some others; about 2.4% of the full set was active somewhere.
# D2 antagonist: antagonists of human D2 dopamine receptor. P14416. HEK293 TREx D2 cells, calcium flux, dopamine EC80. inhibition, % at 10 µM. actives 2% (n = 340,000); in the data active means inhibition above about 30%; inactive means below that, where a call was filed; further: 0% is about no effect
# Target sequence (P14416 whole entry, looked up): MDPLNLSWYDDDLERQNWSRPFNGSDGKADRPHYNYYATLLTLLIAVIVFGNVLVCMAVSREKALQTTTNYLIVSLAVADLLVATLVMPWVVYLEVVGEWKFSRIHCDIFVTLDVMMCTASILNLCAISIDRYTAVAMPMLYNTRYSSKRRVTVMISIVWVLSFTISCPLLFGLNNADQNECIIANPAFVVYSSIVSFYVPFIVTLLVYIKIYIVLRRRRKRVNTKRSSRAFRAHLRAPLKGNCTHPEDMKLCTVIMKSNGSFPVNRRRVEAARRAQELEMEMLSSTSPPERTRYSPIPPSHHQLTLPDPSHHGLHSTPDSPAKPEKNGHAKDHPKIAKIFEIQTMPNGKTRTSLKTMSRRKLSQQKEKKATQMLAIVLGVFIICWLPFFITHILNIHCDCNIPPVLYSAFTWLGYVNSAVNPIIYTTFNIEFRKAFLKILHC
#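 Inhibition of EC80 dopamine-driven calcium flux, recorded kinetically, defines activity here; cells are a tetracycline-induced HEK293 T-REx line expressing force-coupled D2.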
# D2 ag-1: activates the human D2 dopamine receptor | P14416 | HEK293 T-REx D2 cells, calcium flux agonist mode | activation, % at 2 µM | actives 0.53% (n = 340,000) | AID 485358;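 active means activation over 3 SD above normal in the single-dose calcium agonist read, cut at about 30% in these data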; further: 0% is about no effect
#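 Calcium-flux readout, 1 cycle/sec over 180 s following compound pin transfer, in inducible HEK293 Trex D2 cells (force-coupled); dopamine controls included. Positive calcium responses during this window marked compounds as potential agonists.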
# D2 ag-2: human D2 receptor agonism in beta-arrestin assay. P14416. DiscoveRx PathHunter D2 beta-arrestin, luminescence, 90 min; 100% = 57 uM dopamine signal. activation, % (test concentration not listed). actives 0.084% (n = 360,000). AID 624465; in the data active means activation above about 40%
#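 Agonist mode: compounds alone added to overnight-plated D2 PathHunter cells for 90 min at 37 C, with 57 uM final dopamine (EC100) defining full response. Beta-arrestin recruitment detected by chemiluminescent reagent, read after 1 h at ambient temperature.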
# D2 PAM-1: D2 dopamine receptor (human) potentiation | P14416 | HEK293 T-REx D2, calcium flux, EC20 dopamine potentiation | potentiation, % at 10 µM | actives 0.34% (n = 340,000);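 active means potentiation over 3 SD above the plate norm, cut at about 30% in these data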; further: 0% is about no effect
#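 Cells plated with tetracycline inducer and held overnight at 30 C; calcium dye loaded 30–90 min at room temperature; baseline taken, compound added and read 180 s; EC20 dopamine then added and read 180 s.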
# D2 PAM-2: potentiates the human D2 dopamine receptor allosterically. P14416. DiscoveRx D2 beta-arrestin cells, luminescence, 90 min; 100% = 57 uM dopamine signal. potentiation, % (no concentration beside the values). actives 0.23% (n = 360,000). AID 624464; in the data active means potentiation above about 50%
#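 PathHunter beta-arrestin assay in DiscoveRx D2 cells. Compounds were added with an EC20 of dopamine (50 nM final) for 90 min at 37 deg C. Luminescence was read 1 h after detection reagent, with 57 uM dopamine as the EC100 control.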
# Active calls of the source: *; x = no result given.
SMILES,D2 antagonist,D2 ag-1,D2 ag-2,D2 PAM-1,D2 PAM-2
Cc1ccc(C(=O)COC(=O)C(CC(C)C)NC(=O)C2CCC(C)CC2)cc1 (stereo unspecified),x,-1,x,0,x
O=c1[nH]c(CN2CCN(C/C=C/c3ccccc3)CC2)nc2ccccc12,63*,29,0,-27,-24
CCN(CC)c1ccc(/C=C(\C#N)c2nc(-c3cccs3)c(NC(C)=O)s2)cc1,6,33*,x,-3,x
CN1CCN(c2ccc(Cl)cc2NC(=O)CC2OC(=O)c3ccccc32)CC1 (stereo unspecified),38*,1,-7,-14,-28
COc1cc2c(cc1OC)C1Cc3ccc(OC)c(OC)c3CN1CC2 (stereo unspecified),80*,5,-4,-22,-47
Cc1cc(C)c2c(n1)nn1c(NCCCn3ccnc3)cc(C)nc21,-17,0,x,34*,x
CCN(CC)S(=O)(=O)c1ccc(NC(=O)c2ccc(CN3CCOCC3)cc2)cc1,8,1,0,30*,-10
CCn1ccc2cc(S(=O)(=O)N3CCCN(C(=O)NCCOC)CC3)ccc21,x,-1,x,6,x
Cc1cc(=O)[nH]c(SCC(=O)NCC2CCCO2)n1 (stereo unspecified),34*,0,-5,-10,-2
COc1cccc2sc3ccc(C#CC4(N)CCCCC4)cc3c(=O)c12,31*,1,-2,-4,-6
COc1ccccc1C(CNC(=O)c1ccco1)N1CCCC1 (stereo unspecified),37*,1,-5,-13,-10
O=C(CN1CCN(c2ccccc2F)CC1)c1c[nH]c2ccc(F)cc12,35*,-1,0,-16,-23
COc1ccc2nc(SCC(=O)N3CCNC3=O)[nH]c2c1,44*,1,-2,6,-6
COc1ccc2c(c1)CC(C(=O)Nc1cc(Cl)ccc1C)CO2 (stereo unspecified),x,-1,x,1,x
NC(=S)N=Nc1c(O)n(Cc2ccc(Br)cc2)c2ccccc12,1,0,-2,-3,52*
O=c1c2[nH]c3ccccc3c2nc(SCc2cccc(F)c2)n1-c1ccccc1,x,-1,x,-2,x
O=C(CCN1C(=O)S/C(=C\c2ccccc2)C1=O)N1CCCCC1,35*,0,-3,7,-6
Cc1ccc(C(=O)N2c3ccc(C)cc3C(C)(c3ccccc3)CC2(C)C)cc1 (stereo unspecified),x,0,x,3,x
Cc1ccc(-c2c(C)n3c4c(=O)n(C)c(=O)n(C)c4nc3n2CCCO)cc1,x,0,x,11,x
Brc1ccccc1-c1nnc(COc2ncnc3ccccc23)o1,-7,1,-2,-13,-5
CC1CCCC(C)N1CCCNC(=O)Cn1ncc2c([nH]c3ccccc32)c1=O (stereo unspecified),8,0,1,-3,-9
CCOC(=O)Cc1ccc2sc(-c3ccccc3)nc2c1,32*,-1,2,5,-6
CCN1CCN(CCOCCOc2ccccc2-c2ccccc2)CC1,60*,-1,x,-19,x
Fc1ccc(-c2cc(-c3nc(-c4ccccc4)no3)[nH]n2)cc1,x,0,x,-4,x
COc1ccc(-c2noc(-c3ccc(NCc4ccc(C)cc4)c([N+](=O)[O-])c3)n2)cc1OC,x,x,x,-16,x
SMILES,D2 antagonist,D2 ag-1,D2 ag-2,D2 PAM-1,D2 PAM-2
COc1ccc2ccccc2c1CN1CCN(C(=O)c2ccccc2)CC1,-16,2,-2,-15,-12
CCC(C)c1ccc(NC(=S)N2CCN(c3ccccn3)CC2)cc1 (stereo unspecified),20,30*,3,-5,2
N#Cc1ccccc1NC(=O)COC(=O)COc1ccccc1[N+](=O)[O-],-17,0,0,4,-1
Cc1cc(N2CCC(N(C)C3CCCC3)CC2)nc2cc(O)ccc12,48*,0,-3,6,-6
CCn1c2ccccc2c2nnc(N3CCN(c4ccc(OC)cc4)CC3)nc21,x,0,x,12,x
Cc1ccccc1-c1nn2c(=O)cc(CN3CCN(C(=O)c4ccccc4Br)CC3)nc2s1,x,-1,x,16,x
COc1cc(OC)cc(C(=O)NC(C(=O)Nc2ccc(N3CCOCC3)cc2)C(C)C)c1 (stereo unspecified),2,0,1,-5,-21
COc1cccc(CNC(=O)c2ccc3c(c2)N(C)C(=O)C2CCCCN32)c1 (stereo unspecified),x,0,x,1,x
CCN1CCN(C2=C(NS(=O)(=O)c3ccc(C)cc3)C(=O)c3ccccc3C2=O)CC1,39*,0,3,-1,-24
FC(F)(F)c1cccc(N2CCN(Cc3ccoc3)CC2)c1,103*,0,-1,-29,-14
CCc1ccccc1NC(=O)NC1CC2CCC(C1)N2Cc1cccs1 (stereo unspecified),55*,-1,-3,-18,-26
CCOc1ccc(NC(C)=O)cc1[N+](=O)[O-],6,0,1,-7,-10
CC(C)OCCCNC(=O)CN1C(=O)COc2ccc(S(=O)(=O)N3CCOCC3)cc21,x,0,x,2,x
Nc1nc(N)nc(-c2cccc(Cl)c2)n1,32*,0,-2,-3,-9
N#CCCn1cc(/C=N/N=C2\NC(=O)C(CC(=O)O)S2)c(-c2ccc(F)cc2)n1 (stereo unspecified),35*,0,-2,3,-6
COc1ccc(-c2csc(NCc3ccco3)n2)cc1,-10,0,-6,8,-9
CCOc1ccc(NC(=O)N2CCN(S(=O)(=O)c3ccc4c(ccn4C)c3)CC2)cc1,x,0,x,2,x
COc1ccccc1NC(=O)N1CCCC1C(=O)NCc1ccc2c(c1)OCO2 (stereo unspecified),0,-1,-4,-8,-8
CSCCC(NC(=O)c1ccco1)C(=O)OC(C)C(=O)NC(=O)NC1CCCCC1 (stereo unspecified),49*,7,-3,x,-3
Cc1ccccc1OCCCCCNCCO,-1,0,0,-7,-9
c1ccc(Cn2nnnc2CN2CCN(Cc3ccc4c(c3)OCO4)CC2)cc1,4,1,0,-1,-36
Cc1cc(NC(=O)c2ccc3c(c2)OCO3)ccc1NC(=O)c1ccco1,-11,-1,-3,-9,1
O=C(N/N=C/c1cccc(O)c1)N/N=C/c1cccc(O)c1,24,2,2,-4,3
CCCCN(C)C1=CC2=CC(=C(C#N)C#N)CCC2CC1 (stereo unspecified),73*,140*,10,-19,13

# Source: PubChem (National Center for Advancing Translational Sciences (NCATS))
